Each structure is given as a SMILES string. This is part of a sample that, as a whole, favours compounds with a hit. Of some 83,000 tested, about 20% had one in any assay.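 Compound tested at a single concentration for 48 hours in 96-well plates; a percent growth value below 10 was scored as active.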 Unmarked numbers belong to inactive results. Activity calls are given as the source filed them.

What all share (assay): NCI-60 one-dose screen, 48 h (100 = growth as untreated, 0 = no growth, -100 = all killed)
One assay has as its system SK-MEL-2 melanoma. Conditions: 10 µM unless noted.
Another assay has as its system EKVX NSCLC. Conditions: 10 µM unless noted.
For another assay, the system named is SN12C renal. As to conditions: 10 µM unless noted.
The subject of another assay is UO-31 renal. As to conditions: 10 µM unless noted.
For the next assay, the system named is TK-10 renal. Conditions: 10 µM unless noted.
For the next assay, the system named is ACHN renal. As to conditions: 10 µM unless noted.
Another assay concerns CAKI-1 renal. As to conditions: 10 µM.
A further assay has as its system A498 renal. As to conditions: 10 µM unless noted.
For another assay, the system named is CCRF-CEM leukemia. Conditions: 10 µM unless noted.
The next assay relates to MOLT-4 leukemia. As to conditions: 10 µM unless noted.
Another assay deals with SR leukemia. Conditions: 10 µM unless noted.
For the next assay, the system named is OVCAR-8 ovarian. Conditions: 10 µM unless noted.
The test system of another assay is OVCAR-5 ovarian. As to conditions: 10 µM unless noted.
The next assay concerns OVCAR-4 ovarian. As to conditions: 10 µM unless noted.
In the next assay the test system is SK-OV-3 ovarian. Conditions: 10 µM unless noted.
In another assay the test system is OVCAR-3 ovarian. Conditions: 10 µM unless noted.
Another assay relates to NCI/ADR-RES ovarian. As to conditions: 10 µM unless noted.
In a further assay the test system is RPMI-8226 leukemia. As to conditions: 10 µM unless noted.
In a further assay the test system is IGROV1 ovarian. As to conditions: 10 µM unless noted.
In the next assay the test system is HS 578T breast. As to conditions: 10 µM unless noted.

Regarding `O=S(=O)(Nc1ccc(C2CC2)cc1)c1ccc(-c2cnc(C3CC3)o2)cc1`, the growth was 64.8% in the assay with SK-MEL-2 melanoma; 78.4% in the assay with EKVX NSCLC; 75% in the assay with SN12C renal; 71.3% in the assay on UO-31 renal; 101% with TK-10 renal; 87.6% in the assay on ACHN renal. Also, the growth is 27.5% with CAKI-1 renal; 60% in the assay on A498 renal; 57.9% in the assay on CCRF-CEM leukemia; 41.3% with MOLT-4 leukemia; 31.1% with SR leukemia; 80.2% in the assay with OVCAR-8 ovarian. Moreover, the growth with OVCAR-5 ovarian is 94.2%; in the assay with OVCAR-4 ovarian it was 67.1%; in the assay on SK-OV-3 ovarian, 87%; in the assay on OVCAR-3 ovarian, 53.2%; in the assay on NCI/ADR-RES ovarian, 47.7%.
Take `COc1ccc(NC(=O)Cn2cc(CN3C(=O)c4ccc([N+](=O)[O-])cc4C3=O)nn2)cc1`: the growth was 112% with SK-MEL-2 melanoma; 105% with EKVX NSCLC; 99.7% in the assay on SN12C renal; 88.1% in the assay with UO-31 renal; 103% in the assay with TK-10 renal; 104% with ACHN renal. In addition, the growth with CAKI-1 renal was 87.7%; in the assay with A498 renal, 88.2%; in the assay on CCRF-CEM leukemia, 109%; in the assay on MOLT-4 leukemia, 101%; in the assay with RPMI-8226 leukemia it was 102%; with OVCAR-8 ovarian, 94.2%. Moreover, the growth is 115% in the assay with OVCAR-5 ovarian; 112% in the assay with OVCAR-4 ovarian; 93.2% in the assay with SK-OV-3 ovarian; 107% in the assay with IGROV1 ovarian; 106% in the assay on HS 578T breast; 100% in the assay with NCI/ADR-RES ovarian.
As for `CC(=O)Nc1cccc(-n2cnc3cc(-c4ccc(O)cc4)ccc32)c1`, the growth with SK-MEL-2 melanoma was 29.2%; in the assay on EKVX NSCLC it was 56.6%; with SN12C renal it was 38.1%; with UO-31 renal, 28.1%; with TK-10 renal, 72.6%; with ACHN renal, 33%. Moreover, the growth is 23.3% in the assay with CAKI-1 renal; -32.6% (active) in the assay with A498 renal; 23.6% in the assay on CCRF-CEM leukemia; 21.5% with MOLT-4 leukemia; 20.3% in the assay on RPMI-8226 leukemia; 28.8% in the assay with OVCAR-8 ovarian. Moreover, the growth in the assay with OVCAR-5 ovarian was 66.7%; with OVCAR-4 ovarian, 66.4%; with SK-OV-3 ovarian it was 32.9%; in the assay with IGROV1 ovarian it was 41.1%; in the assay on HS 578T breast it was -17.1% (active); in the assay on NCI/ADR-RES ovarian, 18.5%.
Take `COc1ccc2oc3c4[nH]c5ccccc5c4c4c(c3c2c1)C(=O)N(O)C4=O`: the growth in the assay with SK-MEL-2 melanoma is 107%; in the assay with EKVX NSCLC, 97.8%; in the assay on SN12C renal, 94.7%; in the assay on UO-31 renal, 82.2%; with TK-10 renal, 140%; in the assay with ACHN renal, 97.9%. The growth in the assay with CAKI-1 renal is 80.4%; in the assay on A498 renal, 75.4%; in the assay with CCRF-CEM leukemia it was 91.4%; with MOLT-4 leukemia, 116%; in the assay on RPMI-8226 leukemia, 91.9%; with OVCAR-8 ovarian it was 102%. The growth in the assay with OVCAR-5 ovarian is 109%; in the assay on OVCAR-4 ovarian it was 104%; in the assay on SK-OV-3 ovarian, 98.9%; in the assay with IGROV1 ovarian it was 94.9%; with HS 578T breast, 89.9%; in the assay on NCI/ADR-RES ovarian, 101%.
Turning to `Cn1c2ccccc2c2c3c(c4c5ccc(Br)cc5oc4c21)C(=O)N(O)C3=O`, the growth in the assay on SK-MEL-2 melanoma was 98.6%; in the assay on EKVX NSCLC, 96.6%; with SN12C renal, 92.7%; in the assay on UO-31 renal, -91.6% (active); in the assay with TK-10 renal it was 101%; in the assay with ACHN renal, 69.5%. For the same molecule, the growth in the assay on CAKI-1 renal is 40.4%; in the assay on A498 renal, -6.15% (active); in the assay on CCRF-CEM leukemia, 14.6%; in the assay on MOLT-4 leukemia it was 7.13% (active); in the assay with RPMI-8226 leukemia, 64.6%; in the assay with OVCAR-8 ovarian, 73.1%. Further, the growth in the assay on OVCAR-5 ovarian is 110%; with OVCAR-4 ovarian, 85.3%; in the assay on SK-OV-3 ovarian, 101%; in the assay with IGROV1 ovarian, 69.7%; in the assay on HS 578T breast, 102%; with NCI/ADR-RES ovarian, 92.5%.
Turning to `CS(=O)(=O)c1ccc(-c2nn(-c3ccccc3)cc2/C=C/C(=O)c2ccc(Br)cc2)cc1`, the growth with SK-MEL-2 melanoma is 103%; in the assay on EKVX NSCLC, 87.5%; in the assay with SN12C renal, 88.1%; with UO-31 renal it was 79.6%; in the assay with TK-10 renal, 107%; in the assay on ACHN renal, 94%. In addition, the growth in the assay with CAKI-1 renal was 84.6%; in the assay on A498 renal, 84.1%; in the assay with CCRF-CEM leukemia it was 41.8%; in the assay on MOLT-4 leukemia it was 60.6%; in the assay with SR leukemia, 59.6%; with OVCAR-8 ovarian, 93.6%. Moreover, the growth in the assay with OVCAR-5 ovarian is 101%; in the assay on OVCAR-4 ovarian, 90.6%; with SK-OV-3 ovarian, 107%; with IGROV1 ovarian, 95%; with OVCAR-3 ovarian, 70.3%; in the assay on NCI/ADR-RES ovarian, 85.2%.
In the case of `Nc1nc(N)c2c(n1)NC(c1ccc(Cl)cc1)CC(c1ccc(Nc3nc(NCCO)nc(Nc4ccc(Cl)cc4)n3)cc1)=N2` (stereo not drawn), the growth with SK-MEL-2 melanoma was 54.2%; in the assay with EKVX NSCLC, 76.1%; in the assay with SN12C renal, 56.6%; in the assay with UO-31 renal, 39.7%; in the assay on TK-10 renal, 72.9%; in the assay with ACHN renal, 57.5%. Moreover, the growth in the assay on CAKI-1 renal is 49.5%; in the assay on A498 renal it was 82.1%; with CCRF-CEM leukemia, 4.85% (active); in the assay with MOLT-4 leukemia it was 3.59% (active); in the assay with RPMI-8226 leukemia, -32.5% (active); in the assay on OVCAR-8 ovarian, 17.6%. Besides, the growth was 84.8% with OVCAR-5 ovarian; 34.6% with OVCAR-4 ovarian; 100% in the assay on SK-OV-3 ovarian; 37% in the assay on IGROV1 ovarian; 55.7% with HS 578T breast; 56.5% in the assay on NCI/ADR-RES ovarian.
As to `Clc1ccc(-c2csc(N/N=C/c3nc4ccccc4n3C3CC3)n2)cc1`, the growth in the assay with SK-MEL-2 melanoma was 106%; in the assay on EKVX NSCLC it was 92.2%; in the assay with SN12C renal, 104%; in the assay with UO-31 renal, 84.3%; in the assay with TK-10 renal, 85.6%; with ACHN renal it was 104%. The growth is 89.7% in the assay with CAKI-1 renal; 108% in the assay on A498 renal; 93.7% in the assay with CCRF-CEM leukemia; 98.2% with MOLT-4 leukemia; 96.6% in the assay on SR leukemia; 99% with OVCAR-8 ovarian. In addition, the growth in the assay on OVCAR-5 ovarian is 99.7%; in the assay on OVCAR-4 ovarian it was 101%; in the assay with SK-OV-3 ovarian it was 108%; with IGROV1 ovarian, 111%; with HS 578T breast it was 106%; in the assay with NCI/ADR-RES ovarian, 102%.

The values are drawn from PubChem BioAssay (NCI).
